The results in this text go back to PubChem BioAssay (NCI).

Test systems include NCI-H23 lung; NCI-H226 lung; NCI-H322M lung; HOP-62 NSCLC; NCI-H460 lung; HOP-92 NSCLC; NCI-H522 lung; A549/ATCC NSCLC; 786-0 renal; COLO 205 colon; DU-145 prostate; K-562 leukemia; MALME-3M melanoma; MDA-MB-231 breast; RXF 393 renal; SF-268 CNS; SF-295 CNS; SF-539 CNS; UACC-257 melanoma; M14 melanoma.
Experiment in all cases: NCI-60 one-dose screen, 48 h (100 = growth as untreated, 0 = no growth, -100 = all killed)
Common to all, as to conditions: 10 µM unless noted

Several values for one entry are separate records, joined by “and”; a condition that tells them apart may be missing. Equal values may be shown once. Compounds without any hit were thinned out: in the full panel of roughly 83,000, 20% have a hit.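 The endpoint reported here, percent growth, reads 100 for growth as untreated, 0 for no net growth and -100 for all cells dead.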 Activity calls are given as the source filed them. Rule for the calls: active = growth percent below 10; inactive = the rest.

For the molecule `CCCC[C@H]1C(=O)O[C@H](C)[C@H](NC(=O)c2cccc(NC=O)c2O)C(=O)O[C@@H](C)[C@@H]1OC(=O)CC(C)C`, the growth in the assay on NCI-H23 lung is 42% (inactive); in the assay on NCI-H226 lung, 44.1% (inactive); in the assay with NCI-H322M lung, 66.3% (inactive); with HOP-62 NSCLC, 48.4% (inactive); in the assay with NCI-H460 lung it was 19.9% (inactive); in the assay on HOP-92 NSCLC, 32.9% (inactive). Moreover, the growth is 51.2% (inactive) in the assay on NCI-H522 lung; 11.5% (inactive) with A549/ATCC NSCLC; 44.8% (inactive) in the assay with 786-0 renal; 42.2% (inactive) in the assay on COLO 205 colon; 85.9% (inactive) in the assay with DU-145 prostate; 26.4% (inactive) in the assay with K-562 leukemia. Further, the growth was 44% (inactive) with MALME-3M melanoma; 58.7% (inactive) in the assay on MDA-MB-231 breast; 6.91% (active) in the assay with RXF 393 renal; 46.6% (inactive) in the assay with SF-268 CNS; 9.04% (active) in the assay on SF-295 CNS; 39.3% (inactive) with SF-539 CNS. For the same molecule, the growth with UACC-257 melanoma was 42.8% (inactive).
With `Cc1cc2c(cc1-c1ccnc(/C=C/C(=O)O)c1)C(C)(C)CCC2(C)C`, the growth was 88.1% (inactive) with NCI-H23 lung; 78.8% (inactive) with NCI-H226 lung; 106% (inactive) with NCI-H322M lung; 96.8% (inactive) in the assay with HOP-62 NSCLC; 85.3% (inactive) in the assay with NCI-H460 lung; 56.5% (inactive) with HOP-92 NSCLC. For the same molecule, the growth was 76.2% (inactive) in the assay with NCI-H522 lung; 77.1% (inactive) in the assay with A549/ATCC NSCLC; 79.6% (inactive) with 786-0 renal; 124% (inactive) in the assay with COLO 205 colon; 105% (inactive) with DU-145 prostate; 85.5% (inactive) with K-562 leukemia. The growth with MALME-3M melanoma was 64.8% (inactive); with MDA-MB-231 breast, 75.5% (inactive); in the assay on RXF 393 renal it was 79.4% (inactive); in the assay on SF-268 CNS, 86.6% (inactive); in the assay on SF-295 CNS it was 88.6% (inactive); in the assay on SF-539 CNS, 78.2% (inactive). Also, the growth in the assay on UACC-257 melanoma is 87.4% (inactive); with M14 melanoma, 78.2% (inactive).
Take `C[C@H](O)CCC(=O)c1ccoc1`: the growth in the assay with NCI-H23 lung is 99.7% (inactive); with NCI-H226 lung, 99.2% (inactive); with NCI-H322M lung, 106% (inactive); with HOP-62 NSCLC, 108% (inactive); in the assay with NCI-H460 lung, 105% (inactive); with HOP-92 NSCLC, 111% (inactive). In addition, the growth was 99.5% (inactive) in the assay with NCI-H522 lung; 97% (inactive) in the assay with A549/ATCC NSCLC; 106% (inactive) in the assay on 786-0 renal; 116% (inactive) in the assay on COLO 205 colon; 100% (inactive) with DU-145 prostate; 96.5% (inactive) in the assay with K-562 leukemia. The growth in the assay on MALME-3M melanoma is 106% (inactive); in the assay on MDA-MB-231 breast, 108% (inactive); in the assay on RXF 393 renal, 99.4% (inactive); in the assay on SF-268 CNS it was 98.9% (inactive); in the assay with SF-295 CNS it was 107% (inactive); in the assay on SF-539 CNS it was 102% (inactive). Also, the growth was 99.5% (inactive) in the assay with UACC-257 melanoma and 108% (inactive) in the assay with M14 melanoma.
For the molecule `Cc1cc[c-]cc1.Fc1c[c-]c(-c2ccccn2)c(F)c1.N#CCC[PH+](CCC#N)c1ccccc1.[Pt+2]`, the growth was 34.3% (inactive) in the assay on NCI-H23 lung; 72.3% (inactive) in the assay on NCI-H226 lung; 79.4% (inactive) with NCI-H322M lung; 116% (inactive) in the assay with HOP-62 NSCLC; 43.1% (inactive) with NCI-H460 lung; 16.3% (inactive) in the assay on HOP-92 NSCLC. In addition, the growth is 16% (inactive) in the assay on NCI-H522 lung; 50.5% (inactive) in the assay with A549/ATCC NSCLC; 48.9% (inactive) in the assay with 786-0 renal; 12.5% (inactive) in the assay with COLO 205 colon; 57.6% (inactive) in the assay on DU-145 prostate; 11.6% (inactive) in the assay with K-562 leukemia. The growth was 0.385% (active) in the assay on MALME-3M melanoma; 13.7% (inactive) in the assay with MDA-MB-231 breast; -36% (active) with RXF 393 renal; 46% (inactive) in the assay with SF-268 CNS; 85.2% (inactive) in the assay with SF-295 CNS; 48.3% (inactive) in the assay on SF-539 CNS. Besides, the growth with UACC-257 melanoma is 62.4% (inactive); in the assay on M14 melanoma, 21.9% (inactive).
For the molecule `CC[C@H](C)[C@H]1O[C@]2(C=C[C@@H]1C)C[C@@H]1C[C@@H](C/C=C(\C)[C@@H](O[C@H]3C[C@H](OC)[C@@H](O[C@H]4C[C@H](OC)[C@@H](NC)[C@H](C)O4)[C@H](C)O3)[C@@H](C)/C=C/C=C3\CO[C@@H]4[C@H](O)C(C)=C[C@@H](C(=O)O1)[C@]34O)O2`, the growth is -68.8% (active) in the assay on NCI-H23 lung; -75.2% (active) in the assay on NCI-H226 lung; -22.3% (active) in the assay with NCI-H322M lung; -60.9% (active) with HOP-62 NSCLC; -77.4% (active) in the assay with NCI-H460 lung; -33.8% (active) in the assay on HOP-92 NSCLC. Also, the growth in the assay with NCI-H522 lung is -70.3% (active); in the assay on A549/ATCC NSCLC, -51.6% (active); in the assay on 786-0 renal, -88.4% (active); with COLO 205 colon, -71.6% (active); in the assay with DU-145 prostate, -85.2% (active); in the assay on K-562 leukemia, -41.4% (active). For the same molecule, the growth in the assay with MALME-3M melanoma is -67.2% (active); in the assay on MDA-MB-231 breast, -71.9% (active); in the assay with RXF 393 renal, -88.4% (active); in the assay with SF-268 CNS it was -56% (active); in the assay on SF-295 CNS, -65.6% (active); with SF-539 CNS it was -79.7% (active). Besides, the growth is -56.7% (active) in the assay with UACC-257 melanoma and -68.6% (active) in the assay with M14 melanoma.
As for `O=C(O)C1C(C(=O)O)C2(Cl)C(Cl)=C(Cl)C1(Cl)C2(Cl)Cl` (centres undefined), the growth was 96.8% (inactive) and 100% (inactive) in the assay with NCI-H23 lung; 98.5% (inactive) and 114% (inactive) with NCI-H226 lung; 106% (inactive) and 117% (inactive) in the assay with NCI-H322M lung; 99.6% (inactive) and 111% (inactive) in the assay with HOP-62 NSCLC; 101% (inactive) and 111% (inactive) in the assay with NCI-H460 lung; 94.3% (inactive) and 94.8% (inactive) in the assay with HOP-92 NSCLC. Also, the growth with NCI-H522 lung is 97.2% (inactive) and 123% (inactive); in the assay with A549/ATCC NSCLC, 104% (inactive) and 95.8% (inactive); in the assay on 786-0 renal it was 111% (inactive) and 99.2% (inactive); in the assay on COLO 205 colon it was 101% (inactive) and 119% (inactive); in the assay on DU-145 prostate, 107% (inactive) and 120% (inactive); in the assay on K-562 leukemia, 113% (inactive) and 115% (inactive). Moreover, the growth in the assay on MALME-3M melanoma was 104% (inactive) and 102% (inactive); in the assay on MDA-MB-231 breast, 111% (inactive) and 102% (inactive); with RXF 393 renal it was 103% (inactive) and 130% (inactive); with SF-268 CNS it was 105% (inactive) and 106% (inactive); in the assay with SF-295 CNS it was 101% (inactive) and 113% (inactive); with SF-539 CNS it was 88.5% (inactive). Further, the growth in the assay with UACC-257 melanoma was 102% (inactive) and 104% (inactive); in the assay with M14 melanoma it was 102% (inactive) and 109% (inactive).
